What is called AC50 is the concentration at which the activity in the assay is half-maximal.

Structures are written as SMILES. Calls of active or inactive are those of the source. The calls were made as follows: active = hit-call score of the fitted dose curve at least 0.9, where 1 is the maximum; inactive = score below 0.9.

The assay is described as follows: ATG_GLI_CIS: Attagene CIS-FACTORIAL HepG2 Assay for human Zinc Finger Protein GLI1 (AID 2282945). The settings on record: HepG2, Attagene cis-factorial reporter mRNA, GLI element; actives raise or lower the signal. The method in brief:
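Bidirectional curve fits relative to DMSO, using reporter mRNA levels from RT-PCR plus capillary electrophoresis. Cells were HepG2 transiently carrying cis-regulated reporter constructs, harvested 24 h after dosing.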
With `NC(=O)C(F)(F)C(F)(F)C(F)(F)C(F)(F)F`, the outcome was inactive.
Same read-out and setting: the same measure for `O=P(O)(O)OCCC(F)(F)C(F)(F)C(F)(F)C(F)(F)C(F)(F)C(F)(F)F`: “inactive”; for `CC(=O)Nc1ccc(N=Nc2cc(C)ccc2O)cc1`: “inactive”.
Consider `CCCCCCC(C)OC(=O)CCCCC(=O)OC(C)CCCCCC` (centres undefined), for which the call was inactive.
The same measure, in the same setting: the same measure for `CC(Cc1ccc(O)c(O)c1)C(C)Cc1ccc(O)c(O)c1` (centres undefined): “inactive”; for `FC(F)(F)C(F)(F)C(F)(F)C(F)(F)C(F)(F)C(F)(F)C(F)(F)C(F)(F)CCS`: “inactive”; for `FC(F)(Br)C(F)(F)C(F)(F)C(F)(F)C(F)(F)C(F)(F)Br`: “inactive”.
Same read-out and setting: the same measure for `OCC(F)(F)C(F)(F)C(F)(F)C(F)(F)C(F)(F)C(F)F`: “inactive”; for `COC(=O)CCC(F)(F)C(F)(F)C(F)(F)C(F)(F)F`: “inactive”; for `FC(F)(F)C(F)(F)C(F)(F)N(C(F)(F)C(F)(F)C(F)(F)F)C(F)(F)C(F)(F)C(F)(F)F`: “inactive”.
For the compound `FC(F)(F)C(F)(F)C(F)(F)C(F)(F)C(F)(F)C(F)(F)C(F)(F)C(F)(F)F`, the result was inactive.
The same measure, in the same setting: to `c1ccc(-c2ccccc2-c2ccccc2)cc1` belongs “inactive”; to `CCO[Si](CCC(F)(F)C(F)(F)C(F)(F)C(F)(F)C(F)(F)C(F)(F)F)(OCC)OCC`, “inactive”.
Turning to `FC(F)(I)C(F)(F)C(F)(F)C(F)(F)I`, the compound was classed as inactive.
Still for that read-out and setting: to `CCCCCCCCC(F)(F)C(F)(F)C(F)(F)C(F)(F)C(F)(F)C(F)(F)F` belongs “inactive”.
On the same count and under the same terms, the same measure for `FC(F)(F)C(F)(F)CNCC(F)(F)C(F)(F)F`: “inactive”.
Still for that read-out and setting: to `CC/C=C\CCOC(=O)c1ccccc1` belongs “inactive”.
On to `O=S(=O)(OCCOC(F)(F)F)C(F)(F)F`, for which the call was inactive.
Same read-out and setting: the same measure for `O=S(=O)(O)c1ccc2ccccc2c1`: “inactive”.
Still for that read-out and setting: the same measure for `Cc1cccc(N(C)C)c1`: “inactive”; for `FC(F)(F)C(F)(F)C(F)(F)CI`: “inactive”.
`O=C(O)C(F)(OC(F)(F)C(F)(OC(F)(F)C(F)(OC(F)(F)C(F)(F)C(F)(F)F)C(F)(F)F)C(F)(F)F)C(F)(F)F` (centres undefined): the outcome was inactive.
As to `Nc1ccc(Oc2cccc(Oc3ccc(N)cc3)c2)cc1`, the AC50 is 178 µM (active).
Regarding `FC(F)(F)C(F)(F)C(F)(F)C(F)(F)C(F)(F)C(F)(F)CCS`, the outcome was inactive.
Still for that read-out and setting: to `C=C(C)C(=O)OCC(F)(F)C(F)(F)C(F)(F)F` belongs “inactive”; to `COC(OC(C)=O)c1ccccc1` (centres undefined), “inactive”.
For the compound `FC(F)(F)C(F)(F)C(F)(F)C(F)(F)C(F)(F)CCI`, the call was inactive.
The same measure, in the same setting: the same measure for `Nc1ccc([N+](=O)[O-])cc1O`: “inactive”.
As for `C#C[C@]1(O)CC[C@H]2[C@@H]3CCc4cc(OC)ccc4[C@H]3CC[C@@]21C`, the compound was classed as inactive.
With `CC(C)=CCCC(C)CCOC(=O)C(C)C` (centres undefined), the compound was classed as inactive.
The same measure, in the same setting: the same measure for `OCC(F)(F)C(F)(F)C(F)(F)C(F)F`: “inactive”; for `CC(CCl)OP(=O)(OC(C)CCl)OC(C)CCl` (centres undefined): “inactive”; for `CC(C)OC(=O)c1ccccc1C(=O)OC(C)C`: “inactive”.
On to `FC(F)(F)C(F)(F)C(F)(F)C(F)(F)C(F)(F)C(F)(F)CC1CO1` (centres undefined), for which the call was inactive.
